Source: PubChem (National Center for Advancing Translational Sciences (NCATS))
This is a sample that favours compounds with a hit; in the whole collection about 7.9% have one here.
HT1080-NT tox = kills 2HG-producing HT-1080-NT fibrosarcoma cells | 1.6% of 360,000 active | AID 686970 | HT-1080-NT fibrosarcoma viability, CellTiter-Glo ATP luminescence, 48 h | Potency, µM (doses to about 46.1 µM), without a hit: top-dose activity, negative = less viability, hits mostly cytotoxic;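 note: NT is the 2HG producing partner of a matched IDH1 knockdown line; 0% = DMSO-treated cells and -100% = media-only wells without cells; nearly all actives have a fitted effect of over 55% in size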
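Viability of the 2HG-overproducing fibrosarcoma line after 48 hours of compound exposure at 37 degrees C was determined by luminescence with CellTiter-Glo, and concentration-effect curves were then fitted and categorized.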
KB-V1 cytotox = KB-V1 MDR subline cytotoxicity; KB-V1 MDR cells viability, CellTiter-Glo, 72 h; Potency, µM (titrated, usually from 46.1 µM), hits mostly cytotoxic; 3.4% of 400,000 active; AID 1347076; note: % is set by controls: 0 for no effect and ±100 for the full control effect; nearly all actives have a fitted effect of over 60% in size
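qHTS viability screen in drug-selected KB-V1 MDR cells: 72 h compound treatment at 37 degrees C, ATP luminescence end point.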
HT1080 IDH1KD tx = toxicity to HT-1080 IDH1 knockdown cells (counter line) | HT-1080 IDH1 knockdown viability, ATP luminescence, 48 h | Potency, µM (series often up to 46.1 µM), for inactives: at the top dose activity, negative = toxicity, hits mostly cytotoxic | 2% of 360,000 active | AID 686971;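 note: 0% = DMSO wells and -100% = cell-free medium wells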
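CellTiter-Glo luminescence after 48 h compound exposure at 37 degrees C of IDH1-knockdown HT-1080 cells in 5% FBS RPMI. %Activity scaled between DMSO wells and cell-free media wells, with curves fitted and assigned curve classes.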
MCF10A rereplic = DNA re-replication induction in MCF 10a cells; AID 624296; MCF 10A DNA re-replication, Hoechst nuclear intensity, 48 h; Potency, µM (doses to about 46.1 µM), for inactives: at the top dose activity, positive = re-replication, usual class: activators; 2.9% of 350,000 active; note: % of control where 0% means no effect; nearly all actives have a fitted effect of over 50% in size
KB-3-1 cytotox = KB-3-1 parental cell cytotoxicity | KB-3-1 viability, CellTiter-Glo ATP luminescence, 72 h | Potency, µM (doses to about 46.1 µM), actives largely listed as cytotoxic | 1.4% of 400,000 active; note: % is set by controls: 0 for no effect and ±100 for the full control effect; nearly all actives have a fitted effect of over 60% in size
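Parental KB-3-1 adenocarcinoma cells in phenol-red-free DMEM with 10% FBS were pin-treated with compounds at several concentrations, incubated 72 h at 37 °C, and viability read by CellTiter-Glo luminescence; concentration-effect curves were fitted after normalization.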
SW480 rereplic = DNA re-replication induction in SW480 cells; Potency, µM (titrated, usually from 46.1 µM), inactives show top-dose re-replication activation, actives largely listed as activators; 1.8% of 340,000 active; SW480 DNA re-replication, Hoechst DNA content imaging, 48 h; AID 624297; note: % of control where 0% means no effect; nearly all actives have a fitted effect of over 55% in size
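250 cells/well; 23 nL cpd via pin tool; 48 hr, 37 C, 5% CO2; Hoechst 40 min; imager read of total nuclear intensity, ex 405/em 500-530 nm.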
* = called active by the depositor. Calls come from the whole dose curve; as a rule, active = well fitted curve in the direction sought with a large enough effect; inconclusive = small, poorly fitted or top-dose-only effect, or another doubt; inactive = no such curve, though single readings can be large; an effect the other way counts as inactive or inconclusive. Potency is the fitted concentration of half-maximal effect.

What do the screens show for `O=[N+]([O-])c1ccc2nc(NN=Cc3ccc(O)cc3)sc2c1`?
HT1080-NT tox: inconclusive; KB-V1 cytotox: inconclusive; HT1080 IDH1KD tx: 29µM*; MCF10A rereplic: 9.2µM*; KB-3-1 cytotox: inactive; SW480 rereplic: 21µM*

Results for COc1ccc(Nc2nc3ccccc3nc2-n2nc(C)cc2C)cc1 ?
HT1080-NT tox: 8%; KB-V1 cytotox: inactive; HT1080 IDH1KD tx: 6%; MCF10A rereplic: 16µM*; KB-3-1 cytotox: inactive; SW480 rereplic: inconclusive

What do the screens show for `COc1cccc(NC(=O)CCSc2nc(-c3ccco3)cc(C(F)(F)F)n2)c1`?
KB-V1 cytotox: inactive; KB-3-1 cytotox: inactive

Results for O=C(CCCc1ccccn1)c1ccc(-c2ccccc2)cc1 ?
HT1080-NT tox: -3%; KB-V1 cytotox: inactive; HT1080 IDH1KD tx: -1%; MCF10A rereplic: inconclusive; KB-3-1 cytotox: inactive; SW480 rereplic: 3%

How did CCc1ccc(NCc2cc3ccc(OC)cc3n(CC(=O)Nc3ccc(C(C)C)cc3)c2=O)cc1 do in these assays?
KB-V1 cytotox: inactive; KB-3-1 cytotox: inactive

Results for COCCNC(=O)C1CCCN(Cc2ccc(C)cc2)CC1 (configuration not stated) ?
HT1080-NT tox: 17%; KB-V1 cytotox: inactive; HT1080 IDH1KD tx: 22%; KB-3-1 cytotox: inactive

How did Cc1oc2ncn(CC(C)C)c(=O)c2c1C(=O)Nc1cc(F)ccc1F do in these assays?
KB-V1 cytotox: inactive; KB-3-1 cytotox: inactive

Results for COC(/C=C/Nc1ccc(OC)cc1)=C(C#N)C#N ?
HT1080-NT tox: -12%; KB-V1 cytotox: inactive; HT1080 IDH1KD tx: -1%; MCF10A rereplic: -8%; KB-3-1 cytotox: inactive; SW480 rereplic: 0%

What do the screens show for `CCc1ccc(-c2cc(C)no2)cc1S(=O)(=O)NCCN1CCC(C)CC1`?
HT1080-NT tox: -28%; KB-V1 cytotox: inactive; HT1080 IDH1KD tx: -23%; MCF10A rereplic: 10%; KB-3-1 cytotox: inconclusive; SW480 rereplic: 1%

Results for C#CCN(C[C@@H]1[C@@H](OC(=O)NCc2ccco2)[C@@H](OC(=O)NCc2ccco2)Cn2c(=O)ccc(=O)n21)S(=O)(=O)c1ccc(C)cc1 ?
HT1080-NT tox: 15µM*; KB-V1 cytotox: inactive; HT1080 IDH1KD tx: inconclusive; KB-3-1 cytotox: 16µM*

Results for COc1ccccc1C(c1nnnn1CCc1ccccc1)N1CCCCCC1 (configuration not stated) ?
HT1080-NT tox: inconclusive; KB-V1 cytotox: 16µM*; HT1080 IDH1KD tx: inconclusive; MCF10A rereplic: inconclusive; KB-3-1 cytotox: inactive; SW480 rereplic: inconclusive

How did NS(=O)(=O)c1ccc(CCNC(=O)CSc2nc3ccccc3c(=O)n2CCN2CCOCC2)cc1 do in these assays?
HT1080-NT tox: 17%; KB-V1 cytotox: inactive; HT1080 IDH1KD tx: 24%; MCF10A rereplic: 4%; KB-3-1 cytotox: inactive; SW480 rereplic: -2%

How did CC(=O)Nc1cc(-c2ccc(C(=O)NC3CC3)cc2)cn2c(-c3cccc(C(C)=O)c3)cnc12 do in these assays?
HT1080-NT tox: 15µM*; KB-V1 cytotox: inactive; HT1080 IDH1KD tx: inconclusive; KB-3-1 cytotox: inactive

How did O=c1c2ccc(Cl)cc2nc2n1CC/C2=C\c1cccc(O)c1 do in these assays?
HT1080-NT tox: -22%; KB-V1 cytotox: inconclusive; HT1080 IDH1KD tx: -3%; MCF10A rereplic: inconclusive; KB-3-1 cytotox: inconclusive; SW480 rereplic: inconclusive

How did Cc1cc(C)cc(N(C(=O)c2nsc(Cl)c2Cl)C(C(=O)NC2CCCC2)c2ccc(O)cc2)c1 (configuration not stated) do in these assays?
HT1080-NT tox: -18%; KB-V1 cytotox: 18µM*; HT1080 IDH1KD tx: inconclusive; MCF10A rereplic: inconclusive; KB-3-1 cytotox: inactive; SW480 rereplic: inconclusive

How did CCOC(=O)c1cc(-c2ccc(C)cc2)n(CCC(=O)Nc2ccc(OC)c(OC)c2)c1C do in these assays?
KB-V1 cytotox: inactive; KB-3-1 cytotox: inactive
